# Results reported in PMC7862700, “An all-to-all approach to the identification of sequence-specific readers for epigenetic DNA modifications on cytosine”.
# Assays:
# Assay in all cases: DAPPL (digital affinity profiling via proximity ligation, sequencing); 10 mM Tris-HCl pH 7.5, 50 mM NaCl, 1 mM DTT, 4% glycerol, room temperature, 30 min; GST-TFs on glutathione beads, 16-mer random dsDNA library, 0.1% formaldehyde crosslink after washing; high values mean tight binding
# FEV = target: T1, FEV (Homo sapiens, UniProt Q99581 1-238); settings: protein: recombinant; tags: N-terminal GST; dsDNA, one strand shown
# T1 sequence: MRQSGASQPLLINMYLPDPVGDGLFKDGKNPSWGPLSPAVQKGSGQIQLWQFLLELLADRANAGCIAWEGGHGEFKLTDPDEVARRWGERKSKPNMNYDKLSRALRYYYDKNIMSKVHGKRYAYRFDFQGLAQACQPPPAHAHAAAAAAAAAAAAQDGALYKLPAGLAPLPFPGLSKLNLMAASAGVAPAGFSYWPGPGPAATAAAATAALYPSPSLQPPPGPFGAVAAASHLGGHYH
# How it was run: (§1)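 GST fusions of human transcription factors were expressed in yeast and captured with glutathione beads. Once given DNA barcodes and pooled alongside a tag-only sample, they were incubated for 30 min at room temperature with 200 nmole of a random double-stranded 16-mer DNA library in Tris/NaCl/DTT/glycerol buffer, then washed, crosslinked (0.1% formaldehyde), proximity-ligated, PCR-amplified and sequenced on an Illumina NextSeq500. The binding signal of each hexamer is its read frequency for a factor divided by its frequency for the tag-only sample.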
# ETV5 = ETV5 (Homo sapiens, UniProt P41161 1-510); settings: protein: recombinant; tags: N-terminal GST; dsDNA, one strand shown
# How it was run: as §1
# HSF1 = HSF1 (Homo sapiens, UniProt Q00613 1-529); settings: protein: recombinant; tags: N-terminal GST; chain copies: 3; dsDNA, one strand shown
# How it was run: as §1
# SPIC = target: T2, SPIC (Homo sapiens, UniProt Q8N5J4 1-248); settings: protein: recombinant; tags: N-terminal GST; dsDNA, one strand shown
# T2 sequence: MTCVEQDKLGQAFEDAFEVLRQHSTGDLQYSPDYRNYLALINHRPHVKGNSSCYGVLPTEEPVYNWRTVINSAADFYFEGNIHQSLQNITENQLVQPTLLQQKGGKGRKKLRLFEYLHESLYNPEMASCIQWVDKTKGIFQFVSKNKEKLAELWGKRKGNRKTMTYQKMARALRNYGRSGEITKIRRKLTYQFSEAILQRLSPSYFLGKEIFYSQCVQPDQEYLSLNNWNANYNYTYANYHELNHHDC
# How it was run: as §1
# ELF4 = ELF4 (Homo sapiens, UniProt Q99607 1-663); settings: protein: recombinant; tags: N-terminal GST; dsDNA, one strand shown
# How it was run: as §1
# ELK4 = target: T3, ELK4 (Homo sapiens, UniProt P28324-2 1-405); settings: protein: recombinant; tags: N-terminal GST; dsDNA, one strand shown
# T3 sequence: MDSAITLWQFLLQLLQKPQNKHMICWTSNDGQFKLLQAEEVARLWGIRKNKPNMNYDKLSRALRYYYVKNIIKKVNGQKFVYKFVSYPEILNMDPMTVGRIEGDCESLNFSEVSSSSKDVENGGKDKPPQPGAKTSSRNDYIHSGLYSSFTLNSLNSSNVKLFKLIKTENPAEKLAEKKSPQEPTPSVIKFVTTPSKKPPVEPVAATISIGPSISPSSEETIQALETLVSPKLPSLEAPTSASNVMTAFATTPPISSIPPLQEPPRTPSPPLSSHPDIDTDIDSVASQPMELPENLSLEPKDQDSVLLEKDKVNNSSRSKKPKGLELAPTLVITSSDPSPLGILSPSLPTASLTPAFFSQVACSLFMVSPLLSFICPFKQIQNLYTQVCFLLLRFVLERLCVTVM
# How it was run: as §1
# ETV2 = target: T4, ETV2 (Homo sapiens, UniProt O00321 1-342); settings: protein: recombinant; tags: N-terminal GST; dsDNA, one strand shown
# T4 sequence: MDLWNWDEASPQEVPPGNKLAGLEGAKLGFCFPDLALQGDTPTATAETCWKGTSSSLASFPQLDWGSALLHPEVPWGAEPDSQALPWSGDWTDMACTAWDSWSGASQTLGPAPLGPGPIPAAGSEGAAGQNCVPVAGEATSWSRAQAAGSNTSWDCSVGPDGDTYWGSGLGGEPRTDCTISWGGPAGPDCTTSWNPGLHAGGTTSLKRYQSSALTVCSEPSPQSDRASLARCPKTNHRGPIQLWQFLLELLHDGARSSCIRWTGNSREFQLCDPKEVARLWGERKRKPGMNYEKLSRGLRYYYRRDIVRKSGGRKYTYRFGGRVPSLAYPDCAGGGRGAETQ
# How it was run: as §1
# ELF3 = target: T5, ELF3 (Homo sapiens, UniProt P78545 1-371); settings: protein: recombinant; tags: N-terminal GST; dsDNA, one strand shown
# T5 sequence: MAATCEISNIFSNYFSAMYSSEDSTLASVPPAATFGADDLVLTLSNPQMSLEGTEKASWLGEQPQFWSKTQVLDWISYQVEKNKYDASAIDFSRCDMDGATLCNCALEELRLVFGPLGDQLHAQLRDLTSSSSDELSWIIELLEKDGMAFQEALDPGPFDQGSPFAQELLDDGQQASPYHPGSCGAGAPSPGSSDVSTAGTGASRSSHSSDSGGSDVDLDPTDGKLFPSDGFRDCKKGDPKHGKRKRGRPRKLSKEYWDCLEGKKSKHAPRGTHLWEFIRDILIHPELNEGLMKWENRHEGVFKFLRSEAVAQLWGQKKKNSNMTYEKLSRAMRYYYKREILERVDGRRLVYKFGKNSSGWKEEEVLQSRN
# How it was run: as §1
# CRX = CRX (Homo sapiens, UniProt O43186 1-299); settings: protein: recombinant; tags: N-terminal GST; dsDNA, one strand shown
# How it was run: as §1
# ETV1 = ETV1 (Homo sapiens, UniProt P50549 1-477); settings: protein: recombinant; tags: N-terminal GST; dsDNA, one strand shown
# How it was run: as §1
# Chain of CRX (O43186 whole entry): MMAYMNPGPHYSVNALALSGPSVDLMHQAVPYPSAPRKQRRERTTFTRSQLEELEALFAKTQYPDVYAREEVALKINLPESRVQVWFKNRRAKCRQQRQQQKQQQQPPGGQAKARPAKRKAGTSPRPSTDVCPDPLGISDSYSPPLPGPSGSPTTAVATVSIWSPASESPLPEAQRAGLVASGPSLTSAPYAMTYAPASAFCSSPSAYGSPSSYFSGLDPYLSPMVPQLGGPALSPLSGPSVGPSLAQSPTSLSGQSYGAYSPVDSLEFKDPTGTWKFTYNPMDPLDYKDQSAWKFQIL
# Chain of HSF1 (Q00613 whole entry): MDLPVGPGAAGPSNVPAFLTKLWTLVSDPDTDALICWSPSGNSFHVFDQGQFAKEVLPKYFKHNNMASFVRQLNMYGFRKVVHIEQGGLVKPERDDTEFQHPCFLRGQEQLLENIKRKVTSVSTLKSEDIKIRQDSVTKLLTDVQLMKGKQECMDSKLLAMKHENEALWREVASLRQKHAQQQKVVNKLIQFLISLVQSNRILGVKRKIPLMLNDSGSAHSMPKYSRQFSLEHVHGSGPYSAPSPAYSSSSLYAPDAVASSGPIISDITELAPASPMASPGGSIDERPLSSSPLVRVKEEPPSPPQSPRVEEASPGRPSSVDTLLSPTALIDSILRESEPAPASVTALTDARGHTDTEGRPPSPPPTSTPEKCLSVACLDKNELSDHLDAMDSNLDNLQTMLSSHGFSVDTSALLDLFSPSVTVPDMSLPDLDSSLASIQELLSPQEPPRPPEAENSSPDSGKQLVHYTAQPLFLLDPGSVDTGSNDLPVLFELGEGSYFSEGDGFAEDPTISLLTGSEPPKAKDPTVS
# Chain of ETV5 (P41161 whole entry): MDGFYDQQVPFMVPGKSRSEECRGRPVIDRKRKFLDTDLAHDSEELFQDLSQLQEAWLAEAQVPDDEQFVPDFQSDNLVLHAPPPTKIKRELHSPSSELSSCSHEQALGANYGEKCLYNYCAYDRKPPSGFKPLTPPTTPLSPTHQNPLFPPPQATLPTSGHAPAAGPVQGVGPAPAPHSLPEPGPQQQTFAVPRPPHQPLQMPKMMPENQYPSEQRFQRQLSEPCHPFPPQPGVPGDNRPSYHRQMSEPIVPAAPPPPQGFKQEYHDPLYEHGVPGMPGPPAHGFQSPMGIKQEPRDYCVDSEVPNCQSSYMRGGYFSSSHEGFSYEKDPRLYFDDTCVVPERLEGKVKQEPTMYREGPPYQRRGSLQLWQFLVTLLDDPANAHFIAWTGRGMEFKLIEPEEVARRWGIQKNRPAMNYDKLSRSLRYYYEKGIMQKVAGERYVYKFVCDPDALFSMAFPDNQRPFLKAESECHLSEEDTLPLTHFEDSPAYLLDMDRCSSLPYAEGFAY
# Chain of ELF4 (Q99607 whole entry): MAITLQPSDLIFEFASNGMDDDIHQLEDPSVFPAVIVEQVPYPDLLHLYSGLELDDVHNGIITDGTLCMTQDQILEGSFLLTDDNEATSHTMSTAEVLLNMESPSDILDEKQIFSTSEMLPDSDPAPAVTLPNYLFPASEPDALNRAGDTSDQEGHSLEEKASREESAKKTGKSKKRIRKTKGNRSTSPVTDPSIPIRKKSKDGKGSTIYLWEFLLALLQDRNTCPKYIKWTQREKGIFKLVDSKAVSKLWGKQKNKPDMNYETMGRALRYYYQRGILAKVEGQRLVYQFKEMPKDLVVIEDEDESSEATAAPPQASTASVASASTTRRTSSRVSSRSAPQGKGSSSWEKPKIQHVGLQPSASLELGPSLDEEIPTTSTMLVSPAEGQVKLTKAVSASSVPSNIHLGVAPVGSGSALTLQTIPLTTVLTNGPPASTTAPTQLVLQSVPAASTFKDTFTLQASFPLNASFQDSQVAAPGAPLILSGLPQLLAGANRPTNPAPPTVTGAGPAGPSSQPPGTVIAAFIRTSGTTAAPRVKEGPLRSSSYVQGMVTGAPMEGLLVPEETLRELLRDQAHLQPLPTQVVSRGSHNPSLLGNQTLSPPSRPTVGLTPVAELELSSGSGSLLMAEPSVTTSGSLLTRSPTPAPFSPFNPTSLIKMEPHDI
# Chain of ETV1 (P50549 whole entry): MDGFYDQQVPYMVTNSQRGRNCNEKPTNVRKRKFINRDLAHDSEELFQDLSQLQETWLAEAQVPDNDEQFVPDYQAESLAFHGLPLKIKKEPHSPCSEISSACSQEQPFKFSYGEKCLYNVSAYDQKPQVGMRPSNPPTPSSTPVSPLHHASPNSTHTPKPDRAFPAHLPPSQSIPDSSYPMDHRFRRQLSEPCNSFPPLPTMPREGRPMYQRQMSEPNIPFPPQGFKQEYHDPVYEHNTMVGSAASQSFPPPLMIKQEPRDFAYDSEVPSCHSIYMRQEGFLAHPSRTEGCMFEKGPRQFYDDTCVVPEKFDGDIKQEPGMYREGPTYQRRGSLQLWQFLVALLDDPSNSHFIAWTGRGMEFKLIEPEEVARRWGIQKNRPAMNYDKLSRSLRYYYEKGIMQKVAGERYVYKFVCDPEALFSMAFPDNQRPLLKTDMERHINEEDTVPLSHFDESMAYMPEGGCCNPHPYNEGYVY
sequence,measurement,setting,value
TAGCTC,binding signal,FEV,"1.19 fold enrichment (6-mer frequency, TF over GST control)"
same,binding signal,ETV5,"1.25 fold enrichment (6-mer frequency, TF over GST control)"
same,binding signal,HSF1,"1.24 fold enrichment (6-mer frequency, TF over GST control)"
same,binding signal,SPIC,"1.19 fold enrichment (6-mer frequency, TF over GST control)"
same,binding signal,ELF4,"1.22 fold enrichment (6-mer frequency, TF over GST control)"
same,binding signal,ELK4,"1.26 fold enrichment (6-mer frequency, TF over GST control)"
same,binding signal,ETV2,"1.37 fold enrichment (6-mer frequency, TF over GST control)"
same,binding signal,ELF3,"1.17 fold enrichment (6-mer frequency, TF over GST control)"
same,binding signal,CRX,"1.46 fold enrichment (6-mer frequency, TF over GST control)"
same,binding signal,ETV1,"1.21 fold enrichment (6-mer frequency, TF over GST control)"
